# Test results as given in PubChem BioAssay AID1259422 (The Scripps Research Institute Molecular Screening Center, 2018).
# Several values for one entry are separate records, joined by “and”; a condition that tells them apart may be missing. Identical values can stand only once. Among all 640,000 compounds or so, about 9,300 (1.5%) were called active. Rule as the data show it: active = inhibition above about 32%; inactive = the rest. The list comes from a sample in which actives are over-represented; it also holds similar structures and randomly drawn compounds.
# Test: TEAD-YAP interaction inhibition, primary screen, TEAD-YAP interaction inhibitor project, luminescence, HEK-TIYL cells (AID 1259422);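 also: 0% = median of test compound wells and 100% = reference inhibitor wells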
# Settings: TEAD-Gal4/YAP UAS-luciferase luminescence, at 9.12 µM, active compounds read high
row,Structure (SMILES),inhibition
1,CCC(CC)=NNC(=O)c1cc(C)nc2ccccc12,48.1% (active)
2,CCOC(=O)C1=C(c2ccccc2)N=c2s/c(=C\c3ccc4c(c3)OCO4)c(=O)n2C1c1ccc(OC)c(OC)c1 (configuration not stated),6.04% (inactive)
3,CNC(=O)c1ccccc1Nc1cc(NC(=O)Cc2ccc(F)c(F)c2)ncc1C(F)(F)F,65.4% (active)
4,Cc1cnc(Nc2ccc3ncccc3c2)nc1Nc1ccccc1,29.6% (inactive)
5,CCOC(=O)c1c(NC(=O)/C=C/C(=O)O)sc(C)c1C,28.1% (inactive)
6,COc1ccc(Cl)cc1NC(=O)c1cnc(N2CCN(c3ncccn3)CC2)c2ccccc12,12.9% (inactive)
7,CCN1/C(=C/c2cc(C)[n+](N3CCN(C)CC3)c(C)c2)Sc2ccccc21,75.1% (active)
8,O=C(NCCOc1ccccc1)c1cnc(NCCCN2CCCC2=O)s1,-45.5% (inactive)
9,COc1ccc(-c2noc(CNC(=O)c3ccc(Br)cc3)n2)cc1,-8.01% (inactive)
10,COc1ccc(C2CC(C(F)(F)F)n3ncc(C(=O)NCc4cccs4)c3N2)cc1OC (configuration not stated),-29.4% (inactive)
11,CCOC(=O)C1CCN(c2nc(-c3cccnc3)nc3c2CN(S(C)(=O)=O)CC3)CC1,9.38% (inactive)
12,C/C(=N\NC(=O)Cc1cccn1C)c1ccc(O)cc1,-12.8% (inactive)
13,CC(=O)N1c2ccccc2N=C(c2ccc(C)cc2)CC1c1ccc([N+](=O)[O-])cc1 (configuration not stated),2.03% (inactive)
14,O=C(Cc1ccsc1)N1CCC2(CC1)CC2C(=O)N1CCN(Cc2ccccc2)CC1 (configuration not stated),7.69% (inactive)
15,CC(=O)NC(c1cccs1)c1cc(Cl)c2cccnc2c1O (configuration not stated),80.8% (active)
16,CCCCC(=O)NC(c1ccc(OC)c(OC)c1)c1ccc2cccnc2c1O (configuration not stated),89.2% (active)
17,CCC(=O)N(Cc1ccco1)Cc1cc2cc3c(cc2[nH]c1=O)OCCO3,-9.49% (inactive)
18,COCCOC(=O)C1=C(C)NC2=C(C(=O)CC(c3cccs3)C2)C1c1ccc(C)s1 (configuration not stated),16% (inactive) and 7.86% (inactive)
19,CCN(CC)CCNC(=O)c1ccc(Nc2cc(Nc3ccccc3C(=O)NC)c(C(F)(F)F)cn2)nc1,96.8% (active)

row,Structure (SMILES),inhibition
1,CCCc1c(C(=O)N[C@H]2C[C@H]3C(=O)N[C@@H](CSCc4ccccc4)C(=O)N3C2)cnn1-c1ccccc1,2.64% (inactive)
2,CCOc1ccc(C2Oc3c(Br)cc(Br)cc3C=C2[N+](=O)[O-])cc1OC (configuration not stated),86% (active)
3,CCN(CC)c1ccc2cc(-c3nnc(Nc4ccccc4F)s3)c(=O)oc2c1,2.05% (inactive)
4,CCCCCCCCCc1ccc(OCCOCCOCCOCCOCCOCCOCCOCCOCCO)cc1,34.7% (active)
5,Cc1ccc(C)c2nc(SCC(=O)N3CC(=O)Nc4ccccc43)c(C#N)cc12,-2.34% (inactive)
6,COc1ccc(-c2nc(C)cc(NCc3ccccc3)n2)cc1,-42.8% (inactive)
7,CC(=O)Nc1nc2cc([N+](=O)[O-])c(C)cc2s1,-21.7% (inactive)
8,CCOC(=O)N1CCC(NC(=O)C2CC23CCN(CC2CC=CCC2)CC3)CC1 (configuration not stated),11.9% (inactive)
9,OC(CN1CCN(c2ccccc2F)CC1)Cn1nnnc1-c1ccccc1 (configuration not stated),2.32% (inactive)
10,O=C(NCc1ccco1)c1ccc(N2CC3CC(C2)c2cccc(=O)n2C3)c(NC(=S)Nc2ccc(Cl)cc2Cl)c1 (configuration not stated),-0.4% (inactive)
11,Oc1c(CN2CCCC2)cc(COCc2ccccc2)c2cccnc12,63% (active)
12,CCOC(=O)N1CCN(C(=O)CC2C(=O)NCCN2Cc2ccccc2C)CC1 (configuration not stated),4.23% (inactive)
13,CCOc1ccc(C(=O)CCC(=O)OCC(=O)c2ccc3c(c2)OCCO3)cc1,5.42% (inactive)
14,Cc1cc2c(cc1C)NC(CC(=O)Nc1cccc([N+](=O)[O-])c1)C(=O)N2 (configuration not stated),-4.87% (inactive)
15,CCOC(=O)C1=CN(Cc2ccc(F)cc2)C=C(C(=O)OCC)C1c1ccc(Cl)cc1,1.74% (inactive)
16,Cc1ccc2nc(-c3ccc(NC(=O)CSc4n[nH]c(N)n4)cc3)sc2c1,48.5% (active)
17,CC(=O)c1ccc(OCc2cc(C(=O)NCc3cccc(-n4cccn4)c3)no2)cc1,-59.7% (inactive)
18,COc1cccc(/C=C(\C#N)c2nn(CCO)c(N)c2C#N)c1OCc1ccc(Cl)cc1Cl,2.5% (inactive)
19,O=C(COc1coc(CN2CCN(c3ccccc3F)CC2)cc1=O)N1CCCCCC1,-0.51% (inactive)

row,Structure (SMILES),inhibition
1,COc1ccc(NC(=O)Cc2c[nH]c3ccccc23)cc1Cl,4.42% (inactive)
2,CCCCCCCN1C(=O)c2c(Cl)c(Cl)c(Cl)c(Cl)c2C1=O,5.39% (inactive)
3,C=CCNS(=O)(=O)c1cc(C(=O)Nc2ccccc2C(F)(F)F)ccc1F,-7.91% (inactive)
4,CCOc1ccc(C(=O)Nc2sc3c(c2C(N)=O)CC(C)CC3)cc1 (configuration not stated),2.83% (inactive)
5,CCOC(=O)Nc1cc(=O)c2cc(C)ccc2o1,41.8% (active)
6,CC(=O)C(C)(C)OC(=O)Nc1nccs1,4.65% (inactive)
7,N#Cc1ccc(-c2cccs2)nc1SCc1ccc(Br)cc1,-20.2% (inactive)
8,COc1ccc(CC2(CCC(=O)NCc3nc(C)cs3)CCC(=O)N2)c2ccccc12 (configuration not stated),-13.4% (inactive)
9,COc1ccc(CC(=O)N/N=C(\C)c2ccccn2)cc1OC,2.58% (inactive)
10,COc1cc(C(=O)Nc2ccc(Nc3nc(C)cc(N4CCCC4)n3)cc2)cc(OC)c1OC,35.6% (active)
11,Cc1cccc(C(=O)NCc2nnc(SCC(=O)N3N=C(c4cccs4)CC3c3ccc(F)cc3)n2C)c1 (configuration not stated),10.4% (inactive)
12,Cc1ccc(Nc2nc(-c3ccccc3Cl)nc3ccccc23)cc1Cl,9.51% (inactive)
13,COc1ccc2cc(C)c3nn(CN4CCOCC4)c(=O)n3c2c1,1.32% (inactive)
14,Cc1ccc(F)cc1NC(=O)Cc1nn(C)c(=O)c2ccccc12,29.9% (inactive)
15,O=C(O)CCn1c(-c2ccccc2)csc1=Nc1ccccc1,-48.6% (inactive)
16,COc1ccc(Cl)cc1S(=O)(=O)N1CCN(CC(=O)Nc2ccc(C(N)=O)cc2)CC1,3.37% (inactive)
17,OCC1CCCN1c1nc(NC2CC2)c2ncn(-c3ccccc3)c2n1 (configuration not stated),-46.6% (inactive)
18,COc1cccc(NC(=S)NC(=O)CC(C)C)c1,-50% (inactive)
19,CC1CCCC(NC(=O)C2N(C3CCCC(C)C3C)C(=O)C3C(C(=O)Nc4cccc(Cl)c4)C4C=CC32O4)C1C (configuration not stated),-7.64% (inactive)
